Test results reported in PubChem BioAssay (NCI).
This is part of a sample that, as a whole, favours compounds with a hit. Of some 83,000 tested, about 20% had one in any assay.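 Values shown are percent growth following 48 h exposure of cells in 96-well plates to a single concentration of compound; below 10 was considered active.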 Calls of active or inactive are those of the source.

Tests used:
Experiment in all cases: NCI-60 one-dose screen, 48 h (100 = growth as untreated, 0 = no growth, -100 = all killed)
Conditions in all cases: 10 µM unless noted
SK-MEL-2 melanoma = tested on: SK-MEL-2 melanoma
EKVX NSCLC = tested on: EKVX NSCLC
SN12C renal = tested on: SN12C renal
UO-31 renal = tested on: UO-31 renal
TK-10 renal = tested on: TK-10 renal
ACHN renal = tested on: ACHN renal
CAKI-1 renal = tested on: CAKI-1 renal
A498 renal = tested on: A498 renal
CCRF-CEM leukemia = tested on: CCRF-CEM leukemia
MOLT-4 leukemia = tested on: MOLT-4 leukemia
RPMI-8226 leukemia = tested on: RPMI-8226 leukemia
OVCAR-8 ovarian = tested on: OVCAR-8 ovarian
OVCAR-5 ovarian = tested on: OVCAR-5 ovarian
OVCAR-4 ovarian = tested on: OVCAR-4 ovarian
SK-OV-3 ovarian = tested on: SK-OV-3 ovarian
IGROV1 ovarian = tested on: IGROV1 ovarian
OVCAR-3 ovarian = tested on: OVCAR-3 ovarian
HS 578T breast = tested on: HS 578T breast
NCI/ADR-RES ovarian = tested on: NCI/ADR-RES ovarian
SR leukemia = tested on: SR leukemia

Measured: growth

COc1ccc(C2Nc3ccccc3-n3cccc32)cc1 (stereo unspecified)
inactive: SK-MEL-2 melanoma 92.7% | EKVX NSCLC 68.8% | SN12C renal 97.4% | UO-31 renal 58.3% | TK-10 renal 100% | ACHN renal 88% | CAKI-1 renal 89% | A498 renal 93.2% | CCRF-CEM leukemia 104% | MOLT-4 leukemia 120% | RPMI-8226 leukemia 89.4% | OVCAR-8 ovarian 96.6% | OVCAR-5 ovarian 84.9% | OVCAR-4 ovarian 93.6% | SK-OV-3 ovarian 99.9% | IGROV1 ovarian 71.3% | OVCAR-3 ovarian 96.1% | HS 578T breast 93.2% | NCI/ADR-RES ovarian 89.9%

CCNS(=O)(=O)c1ncnc2nc[nH]c12
inactive: SK-MEL-2 melanoma 109% | EKVX NSCLC 104% | SN12C renal 112% | UO-31 renal 85.8% | TK-10 renal 122% | ACHN renal 119% | CAKI-1 renal 94.9% | A498 renal 110% | MOLT-4 leukemia 122% | SR leukemia 101% | RPMI-8226 leukemia 92% | OVCAR-8 ovarian 114% | OVCAR-5 ovarian 102% | OVCAR-4 ovarian 102% | SK-OV-3 ovarian 108% | IGROV1 ovarian 96.9% | OVCAR-3 ovarian 113% | HS 578T breast 144% | NCI/ADR-RES ovarian 99.7%

CCCCCn1cnc2c(=S)nc[nH]c21
inactive: SK-MEL-2 melanoma 121% | EKVX NSCLC 108% | SN12C renal 117% | UO-31 renal 99.1% | TK-10 renal 116% | ACHN renal 109% | CAKI-1 renal 115% | A498 renal 107% | MOLT-4 leukemia 104% | SR leukemia 112% | RPMI-8226 leukemia 81.9% | OVCAR-8 ovarian 118% | OVCAR-5 ovarian 121% | OVCAR-4 ovarian 86.5% | SK-OV-3 ovarian 98.7% | IGROV1 ovarian 116% | OVCAR-3 ovarian 124% | HS 578T breast 101% | NCI/ADR-RES ovarian 113%

Cc1nc2sc(C(=O)Nc3cccc4c3OCCO4)c(N)c2cc1C(C)O (stereo unspecified)
active: A498 renal -4.54% | SK-OV-3 ovarian -11.4% | OVCAR-3 ovarian 7.73%
inactive: SK-MEL-2 melanoma 17.1% | EKVX NSCLC 35.1% | SN12C renal 40.4% | UO-31 renal 44.3% | TK-10 renal 55.7% | ACHN renal 44.8% | CAKI-1 renal 40.9% | MOLT-4 leukemia 28.2% | SR leukemia 26.4% | RPMI-8226 leukemia 26.5% | OVCAR-8 ovarian 49.5% | OVCAR-5 ovarian 73.7% | OVCAR-4 ovarian 69.4% | IGROV1 ovarian 49% | HS 578T breast 33.5% | NCI/ADR-RES ovarian 31%

O=C(CN1CCN(c2cc3c(cc2F)c(=O)c(C(=O)O)cn3C2CC2)CC1)Nc1nc(-c2ccccc2)cs1
inactive: SK-MEL-2 melanoma 94.6% | EKVX NSCLC 91.4% | SN12C renal 71.2% | UO-31 renal 81.7% | TK-10 renal 82.9% | ACHN renal 89.5% | CAKI-1 renal 93.8% | A498 renal 65.2% | MOLT-4 leukemia 89% | SR leukemia 90.5% | RPMI-8226 leukemia 66.3% | OVCAR-8 ovarian 52.1% | OVCAR-5 ovarian 97.7% | OVCAR-4 ovarian 97.5% | SK-OV-3 ovarian 93.9% | IGROV1 ovarian 84.7% | OVCAR-3 ovarian 90.3% | HS 578T breast 60.5% | NCI/ADR-RES ovarian 92.7%

COc1ccc(-c2c3c(nc4n[nH]c(-c5ccc(Cl)cc5)c24)-c2ccccc2C(=O)C3=O)cc1
active: SK-MEL-2 melanoma -49.8% | UO-31 renal 0.604% | TK-10 renal -28.7% | CCRF-CEM leukemia -6.2% | MOLT-4 leukemia 0.0593% | RPMI-8226 leukemia -11.4% | OVCAR-8 ovarian 3.87% | OVCAR-3 ovarian -17.2% | HS 578T breast 7.1% | NCI/ADR-RES ovarian -3.63%
inactive: EKVX NSCLC 59% | SN12C renal 12% | ACHN renal 10.7% | CAKI-1 renal 47.1% | A498 renal 53.8% | OVCAR-5 ovarian 51.5% | OVCAR-4 ovarian 23% | SK-OV-3 ovarian 42.5%

Cc1ccc2c(c1)C(=O)c1c-2c(OCCCN(C)C)nc2ccccc12
active: UO-31 renal 3.12% | ACHN renal -6.51% | MOLT-4 leukemia -10.5% | SR leukemia -27.5% | RPMI-8226 leukemia -16.3% | IGROV1 ovarian 3.1%
inactive: SK-MEL-2 melanoma 44.7% | EKVX NSCLC 28.4% | SN12C renal 19.4% | TK-10 renal 37.2% | CAKI-1 renal 24.2% | A498 renal 33.3% | OVCAR-8 ovarian 17.2% | OVCAR-5 ovarian 51.6% | OVCAR-4 ovarian 27.3% | SK-OV-3 ovarian 60.3% | OVCAR-3 ovarian 55% | HS 578T breast 35.3% | NCI/ADR-RES ovarian 25.1%

C=C1CCC2C3(C)COC(c4ccccc4Br)OC3CCC2(C)C1C/C=C1/C(=O)OCC1OC(C)=O (stereo unspecified)
inactive: UO-31 renal 26% | A498 renal 42.8% | SK-OV-3 ovarian 52.7%
active: SK-MEL-2 melanoma -37.4% | EKVX NSCLC -3.86% | SN12C renal -43.7% | TK-10 renal -48.5% | ACHN renal -80.2% | CAKI-1 renal -32.4% | MOLT-4 leukemia -45.5% | SR leukemia -40.9% | RPMI-8226 leukemia -47% | OVCAR-8 ovarian -36.2% | OVCAR-5 ovarian -38.3% | OVCAR-4 ovarian -62.2% | IGROV1 ovarian -9.12% | OVCAR-3 ovarian -88.8% | HS 578T breast -30.9% | NCI/ADR-RES ovarian -3.45%

COc1ccc(-c2cc(=O)[nH]c3c(OC)c4ccccc4c(OC)c23)cc1
active: A498 renal -4.12% | MOLT-4 leukemia 6.7% | SR leukemia -14% | RPMI-8226 leukemia 4.21% | SK-OV-3 ovarian 2.24% | OVCAR-3 ovarian -43.2% | HS 578T breast -6.69% | NCI/ADR-RES ovarian 3.17%
inactive: SK-MEL-2 melanoma 27.6% | EKVX NSCLC 26.4% | SN12C renal 43.2% | UO-31 renal 31.3% | TK-10 renal 47.8% | ACHN renal 50.5% | CAKI-1 renal 38.7% | OVCAR-8 ovarian 33.3% | OVCAR-5 ovarian 36.3% | OVCAR-4 ovarian 30.8% | IGROV1 ovarian 32.8%

CC1(C)CC(=O)C(c2c(-c3ccccc3)[nH]c3[nH]c(=S)[nH]c(=O)c23)=C(O)C1
inactive: SK-MEL-2 melanoma 94.7% | EKVX NSCLC 89.8% | SN12C renal 99% | UO-31 renal 90.9% | TK-10 renal 107% | ACHN renal 97.3% | CAKI-1 renal 125% | A498 renal 100% | CCRF-CEM leukemia 92% | RPMI-8226 leukemia 101% | OVCAR-8 ovarian 100% | OVCAR-5 ovarian 98.4% | OVCAR-4 ovarian 114% | SK-OV-3 ovarian 114% | OVCAR-3 ovarian 124% | HS 578T breast 123% | NCI/ADR-RES ovarian 108%

Nc1nc(-c2ccc(F)cc2)cc(-c2cnn(-c3ccccc3)n2)n1
inactive: SK-MEL-2 melanoma 96% | EKVX NSCLC 99.7% | SN12C renal 111% | UO-31 renal 86.8% | TK-10 renal 121% | ACHN renal 100% | CAKI-1 renal 86.2% | A498 renal 85.9% | CCRF-CEM leukemia 103% | MOLT-4 leukemia 104% | OVCAR-8 ovarian 100% | OVCAR-5 ovarian 110% | OVCAR-4 ovarian 111% | SK-OV-3 ovarian 102% | IGROV1 ovarian 83.8% | OVCAR-3 ovarian 105% | HS 578T breast 106% | NCI/ADR-RES ovarian 106%

C=C1CC2(OC1=O)C(=O)N(CCCCCCCCCCCCN1C(=O)C3(CC(=C)C(=O)O3)c3ccccc31)c1ccccc12 (stereo unspecified)
active: MOLT-4 leukemia 2.36% | SR leukemia 2.62% | RPMI-8226 leukemia 3.98%
inactive: SK-MEL-2 melanoma 73.3% | EKVX NSCLC 98% | SN12C renal 53.1% | UO-31 renal 76.6% | TK-10 renal 96.1% | ACHN renal 97.8% | CAKI-1 renal 80.2% | A498 renal 59.5% | OVCAR-8 ovarian 57% | OVCAR-5 ovarian 99.9% | OVCAR-4 ovarian 88.9% | SK-OV-3 ovarian 105% | IGROV1 ovarian 64.8% | OVCAR-3 ovarian 66.8% | HS 578T breast 91.1% | NCI/ADR-RES ovarian 83.2%

COc1ccc(-c2cc(-c3cccnc3)nc3sc4c(=O)n(-c5ccc(C)cc5)nnc4c23)cc1OC
inactive: SK-MEL-2 melanoma 107% | EKVX NSCLC 103% | SN12C renal 94.6% | UO-31 renal 81.1% | TK-10 renal 115% | ACHN renal 93.7% | CAKI-1 renal 83.1% | A498 renal 88.8% | CCRF-CEM leukemia 104% | RPMI-8226 leukemia 99.7% | OVCAR-8 ovarian 105% | OVCAR-5 ovarian 90% | OVCAR-4 ovarian 109% | SK-OV-3 ovarian 95% | IGROV1 ovarian 99.6% | OVCAR-3 ovarian 107% | HS 578T breast 93.9% | NCI/ADR-RES ovarian 102%

Brc1cccc(-c2nc(-c3ccc4c(c3)OCCO4)co2)c1
inactive: SK-MEL-2 melanoma 37.6% [25 µM] | EKVX NSCLC 51.5% [25 µM] | SN12C renal 54% [25 µM] | UO-31 renal 70% [25 µM] | TK-10 renal 84.7% [25 µM] | ACHN renal 85.4% [25 µM] | CAKI-1 renal 52.3% [25 µM] | A498 renal 23.5% [25 µM] | MOLT-4 leukemia 45.4% [25 µM] | SR leukemia 37.7% [25 µM] | OVCAR-8 ovarian 71.8% [25 µM] | OVCAR-5 ovarian 81.4% [25 µM] | OVCAR-4 ovarian 81% [25 µM] | SK-OV-3 ovarian 69.7% [25 µM] | IGROV1 ovarian 62.1% [25 µM] | OVCAR-3 ovarian 32.7% [25 µM] | HS 578T breast 65.4% [25 µM] | NCI/ADR-RES ovarian 28.5% [25 µM]

O=S(=O)(Nc1ccc(F)c(Cl)c1)c1ccc(-c2cnc(C3CC3)o2)cc1
inactive: SK-MEL-2 melanoma 38% | EKVX NSCLC 32.2% | SN12C renal 49.9% | UO-31 renal 41.8% | TK-10 renal 44% | ACHN renal 44.5% | CAKI-1 renal 32.5% | CCRF-CEM leukemia 19.6% | MOLT-4 leukemia 29.5% | OVCAR-8 ovarian 21.7% | OVCAR-5 ovarian 34.4% | OVCAR-4 ovarian 39.1% | SK-OV-3 ovarian 35.1% | IGROV1 ovarian 27.3% | HS 578T breast 11.3%
active: A498 renal -14.5% | OVCAR-3 ovarian -8.13% | NCI/ADR-RES ovarian -17%

O=C(CNC1C2CC3CC(C2)CC1C3)Sc1nnc2sc3ccccc3n12 (stereo unspecified)
inactive: SK-MEL-2 melanoma 108% | EKVX NSCLC 93% | SN12C renal 101% | UO-31 renal 78.3% | TK-10 renal 127% | ACHN renal 100% | CAKI-1 renal 76.4% | A498 renal 107% | CCRF-CEM leukemia 86.1% | RPMI-8226 leukemia 97.3% | OVCAR-8 ovarian 106% | OVCAR-5 ovarian 100% | OVCAR-4 ovarian 87.6% | SK-OV-3 ovarian 94.2% | IGROV1 ovarian 104% | OVCAR-3 ovarian 98.2% | HS 578T breast 89.5% | NCI/ADR-RES ovarian 99.2%
